The panel holds about 79,000 compounds, 15% with a hit somewhere; the sample as a whole holds those more often. Unmarked numbers belong to inactive results. Active and inactive are the calls of the source. No stated cut-off is given here; in the data, active means growth inhibition above about 70%; inactive means the rest.

The record followed here is PubChem BioAssay (NCI).

Assay [1] can be described thus: NCI Yeast Anticancer Drug Screen. Data for the rad50 strain (AID 155).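 Further: 0% = growth of vehicle-only cultures of the same strain.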 To be noted: S. cerevisiae rad50 strain growth inhibition; at 50.0 µM; hits give high values. Summed up:
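Cells are treated with compound, grown, and their growth is then scored against vehicle-only cultures of the same repair-deficient yeast strain.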

Assay [2] can be described thus: NCI Yeast Anticancer Drug Screen. Data for the mec2-1 strain (AID 157). To be noted: S. cerevisiae mec2-1 strain, at 50.0 µM, hits give high values. In a few lines:
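Test agents were screened against the mec2-1 yeast strain, with defined DNA repair or cell cycle alteration. Growth was scored as inhibition against vehicle-only controls.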

Assay [3] in a line: NCI Yeast Anticancer Drug Screen. Data for the sgs1 mgt1 strain (AID 161).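 Further: 0% = growth of cultures given vehicle only.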 To be noted: S. cerevisiae sgs1 mgt1 strain, at 50.0 µM, hits give high values. Summed up:
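Mutant yeast exposed to compound; growth scored against vehicle-only wells.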

Assay [4] in a line: NCI Yeast Anticancer Drug Screen. Data for the cln2 rad14 strain (AID 165).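 Further: 0% = growth equal to vehicle treated cultures.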 To be noted: S. cerevisiae cln2 rad14 strain, at 50.0 µM, hits give high values. Summed up: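 Growth of compound-exposed yeast (cln2 rad14 genotype) measured and expressed as inhibition relative to vehicle.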
Assay [5] in a line: NCI Yeast Anticancer Drug Screen. Data for the bub3 strain (AID 167). To be noted: S. cerevisiae bub3 mutant strain, at 50.0 µM, hits give high values. In a few lines: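 Part of a panel of yeast mutants defective in DNA damage repair or cell cycle regulation. Each strain is grown with compound, and inhibition is calculated relative to solvent-treated cultures.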
Assay [6] can be described thus: NCI Yeast Anticancer Drug Screen. Data for the mlh1 rad18 strain (AID 175). To be noted: S. cerevisiae mlh1 rad18 strain growth inhibition; at 50.0 µM; hits give high values. In a few lines:
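In this whole-cell yeast screen, a strain with altered DNA damage repair is challenged with compound, and its growth is measured against matched vehicle-treated controls.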

`NC(=O)N/N=C1\CC2CC1C1CCCC21` (stereo not drawn): the growth inhibition is 8.05% in assay [1]; 5.35% in assay [2]; -1.75% in assay [3]; -0.5% in assay [4]; -8.9% in assay [5]; 15.3% in assay [6].
As to `O=C1CCCC2=C1CC1=C(CCCC1=O)N2c1ccccc1C(=O)O`, the growth inhibition is -25.2% in assay [1]; -20.8% in assay [2]; -23.8% in assay [3]; -5% in assay [4]; -21.9% in assay [5]; -36.3% in assay [6].
In the case of `O=c1ccccc2cccc(O)c12`, the growth inhibition in assay [1] is 8.25%; in assay [2], 0.2%; in assay [3], -1.35%; in assay [4] it was -17.4%; in assay [5], 8.15%; in assay [6] it was 10.3%.
`COc1cc(C(=O)O)cc(OC)n1`: the growth inhibition is 10.8% in assay [1]; 4.15% in assay [2]; -6.6% in assay [3]; -36.4% in assay [4]; -16.9% in assay [5]; 8.25% in assay [6].
For the molecule `CC(C)CSCC1OC(n2cnc3c(N)nccc32)C(O)C1O` (stereo not drawn), the growth inhibition is -6.15% in assay [1]; -13.8% in assay [2]; -7.85% in assay [3]; 10% in assay [4]; -12.7% in assay [5]; -20.4% in assay [6].
As for `OCCCCN(CCO)CCCCO`, the growth inhibition in assay [1] is -2.75%; in assay [2] it was -7.25%; in assay [3], -1.5%; in assay [4], -12.4%; in assay [5], 13.9%; in assay [6], -3.5%.
Turning to `O=c1oc2ccccc2cc1F`, the growth inhibition in assay [1] is 16.4%; in assay [2] it was 7.2%; in assay [3], -9.75%; in assay [4], 5.3%; in assay [5], 16.9%; in assay [6], 21.4%.
In the case of `FC(F)(F)c1ccc(C2SCc3nc4ccccc4n32)cc1` (stereo not drawn), the growth inhibition in assay [1] was -43%; in assay [2], -5.4%; in assay [3], -1.95%; in assay [4], -0.5%; in assay [5], -14.2%; in assay [6], 11.3%.
With `O=[N+]([O-])c1ccc(Cl)c(C(F)(F)F)c1`, the growth inhibition is -0.8% in assay [1]; 5.2% in assay [2]; 4% in assay [3]; -2.75% in assay [4]; 1.2% in assay [5]; -15.7% in assay [6].
Turning to `O=C(NNC(=S)Nc1cccc(Cl)c1)c1ccncc1`, the growth inhibition in assay [1] was 21.8%; in assay [2], 6.5%; in assay [3], 26.6%; in assay [4] it was 9.45%; in assay [5] it was 19.9%; in assay [6], -9.55%.
In the case of `O=C1N(Cc2ccccc2)CC2CCc3c(ccc4ccccc34)N12` (stereo not drawn), the growth inhibition was 11% in assay [1]; -12.9% in assay [2]; -1.3% in assay [3]; -3.85% in assay [4]; 4.85% in assay [5]; 4.75% in assay [6].
In the case of `CCCCCCCCCCCCCCCCCCn1cnc2ncnc(Cl)c21`, the growth inhibition in assay [1] is 6.95%; in assay [2] it was 5.6%; in assay [3], 8.15%; in assay [4], 55.3%; in assay [5] it was 96.5% (active); in assay [6] it was 32.7%.
As to `CC(C)OC(=O)C(C)(OC(=O)c1ccccc1)c1ccccc1` (stereo not drawn), the growth inhibition in assay [1] is 5.35%; in assay [2], -14.8%; in assay [3], 4.35%; in assay [4] it was -13.1%; in assay [5], 19.1%; in assay [6], 14.3%.
For the molecule `CC1=CC(C)(C)N=C2SC(c3ccc(Cl)cc3)=NN12`, the growth inhibition in assay [1] was 15.8%; in assay [2], 7.25%; in assay [3] it was 13.2%; in assay [4] it was -5.8%; in assay [5], 13.2%; in assay [6], 10.6%.
As for `CC1CC(=O)C(CCC#N)=C(O)C1` (stereo not drawn), the growth inhibition was 4.85% in assay [1]; -14.2% in assay [2]; -8.15% in assay [3]; -9.9% in assay [4]; 5.55% in assay [5]; 4.95% in assay [6].
As to `C/C(=N/O)c1c[n+]([O-])ccn1`, the growth inhibition in assay [1] is -3.9%; in assay [2], -3.15%; in assay [3], -7.9%; in assay [4] it was -31.2%; in assay [5], 4.7%; in assay [6], -0.5%.
`CCNC(=O)NC(=O)C(C)(C)Oc1ccc(Cl)cc1`: the growth inhibition was -8.4% in assay [1]; 10.4% in assay [2]; 7.4% in assay [3]; 12.5% in assay [4]; 12.4% in assay [5]; 18.8% in assay [6].
`O=S(=O)(O)SCCCNCCCCCCCCNCCCSS(=O)(=O)O`: the growth inhibition was -18.6% in assay [1]; -8.85% in assay [2]; -1.6% in assay [3]; -13.3% in assay [4]; 8.45% in assay [5]; 3.45% in assay [6].
Regarding `O=C(N/N=C\c1ccc(Cl)cc1Cl)C1CC1`, the growth inhibition in assay [1] was -19.8%; in assay [2] it was -3.8%; in assay [3] it was -7.6%; in assay [4] it was -19.2%; in assay [5], -19.3%; in assay [6], -24.9%.
With `CC(C)(C)c1ccc(SC(=O)NCCCl)cc1`, the growth inhibition is -1.55% in assay [1]; 23.9% in assay [2]; 14.2% in assay [3]; -31.1% in assay [4]; -5.4% in assay [5]; -11.2% in assay [6].
Consider `O=C(N/N=C\c1ccc(Cl)cc1Cl)c1ccc(F)cc1`, for which the growth inhibition in assay [1] was -10.5%; in assay [2], -10.8%; in assay [3], -7.75%; in assay [4], 0.3%; in assay [5] it was -1.15%; in assay [6], -4.1%.
In the case of `COc1cc2c(cc1OC)C(=O)CC2`, the growth inhibition is -12.7% in assay [1]; -10.9% in assay [2]; -19.7% in assay [3]; -5.25% in assay [4]; -4.2% in assay [5]; 0.15% in assay [6].
Turning to `Cc1ccc(S(=O)(=O)CC(=O)c2ccc(Br)cc2)cc1`, the growth inhibition in assay [1] was -2.7%; in assay [2], -21.2%; in assay [3], -16.4%; in assay [4], 4.9%; in assay [5], 6.55%; in assay [6], 8.75%.
Regarding `COC(=O)/C=C/CCBr`, the growth inhibition in assay [1] was -13%; in assay [2], -22.1%; in assay [3] it was -17.6%; in assay [4], -39.1%; in assay [5], -5.2%; in assay [6] it was -11.5%.
Regarding `CNC(CC(=O)O)C(=O)O` (stereo not drawn), the growth inhibition in assay [1] was -0.4%; in assay [2], -3.95%; in assay [3], -14.6%; in assay [4], -15.1%; in assay [5], 2.5%; in assay [6] it was -3.05%.
For `COc1ccc(C(=O)C[n+]2cc(Br)cc(Br)c2)cc1`, the growth inhibition is 7.9% in assay [1]; -12.8% in assay [2]; -7% in assay [3]; -3.95% in assay [4]; 14.1% in assay [5]; -8.95% in assay [6].
In the case of `CCOC(=O)C(NC(=O)Cc1ccccc1)C(=O)O` (stereo not drawn), the growth inhibition in assay [1] is -18.8%; in assay [2] it was 15.5%; in assay [3], -3.2%; in assay [4], -6.4%; in assay [5], -1.65%; in assay [6], 3.35%.
Consider `CCN(CC)CCN(CC)CCN(CC)CC`, for which the growth inhibition was 6.7% in assay [1]; 5.65% in assay [2]; -1.75% in assay [3]; 3.85% in assay [4]; 4.1% in assay [5]; -0.7% in assay [6].
Consider `CC(=O)c1cccc(NCn2nnc3ccccc32)c1`, for which the growth inhibition is -47.5% in assay [1]; -8.65% in assay [2]; -62.3% in assay [3]; -4.25% in assay [4]; -45.4% in assay [5]; -34.5% in assay [6].
As for `CC(C)(CS(C)(=O)=O)C(=O)O`, the growth inhibition in assay [1] is 2.5%; in assay [2] it was -18.9%; in assay [3] it was 3.05%; in assay [4] it was -7.55%; in assay [5], -2.05%; in assay [6] it was 4.65%.
In the case of `CC1=NNC(=O)C2CCC(=O)N12` (stereo not drawn), the growth inhibition was 14.8% in assay [1]; 1% in assay [2]; 7.15% in assay [3]; 11.1% in assay [4]; 12.1% in assay [5]; 22.8% in assay [6].
Turning to `CC(C)(C#N)OC(=O)Nc1cccc(Cl)c1`, the growth inhibition was 5.55% in assay [1]; -5.6% in assay [2]; 3.75% in assay [3]; -35.1% in assay [4]; -30.6% in assay [5]; -26.8% in assay [6].
As for `CN(C)c1ccc(N=Nc2ccc(C(C)(C)C)cc2)cc1`, the growth inhibition was -11.3% in assay [1]; 3.3% in assay [2]; 5.55% in assay [3]; -3.1% in assay [4]; -10.6% in assay [5]; -20.3% in assay [6].
On to `[Cl][Mn][Cl]`, for which the growth inhibition in assay [1] was 10.2%; in assay [2], 6.4%; in assay [3] it was 17.4%; in assay [4] it was -7.15%; in assay [5], -4.75%; in assay [6], -0.15%.
Consider `CN1CCCC1c1cccnc1.O=C(O)c1ccccc1O.O=C([O-])c1ccccc1[OH2+].O=C([O-])c1ccccc1[OH2+].O=C([O-])c1ccccc1[OH2+].[Mn+2]` (stereo not drawn), for which the growth inhibition in assay [1] was 1.55%; in assay [2], -14.2%; in assay [3] it was -10.3%; in assay [4], -29.6%; in assay [5], -45.8%; in assay [6], 7.3%.
Take `COC1CCC2(C)C3CCC4C(=CCC5C(C)(C)C(O)CCC45C)CC3(C)CCC2C1(C)C` (stereo not drawn): the growth inhibition in assay [1] was -8.45%; in assay [2], -12.3%; in assay [3], -31.3%; in assay [4] it was -25.4%; in assay [5], 1.2%; in assay [6], -12.7%.
On to `O=C(NC(Cc1ccccc1)C(=O)NC(Cc1c[nH]c2ccccc12)C(=O)O)OCc1ccccc1` (stereo not drawn), for which the growth inhibition is 1.9% in assay [1]; 7.45% in assay [2]; -3.95% in assay [3]; -7.3% in assay [4]; -3.55% in assay [5]; 12.2% in assay [6].
On to `Cc1ccc2ccccc2c1Cc1c(C=O)[nH]c(=S)[nH]c1=O`, for which the growth inhibition was 94.7% (active) in assay [1]; 90.8% (active) in assay [2]; 97% (active) in assay [3]; 82.5% (active) in assay [4]; 90.5% (active) in assay [5]; 98.8% (active) in assay [6].
